Inconclusive results are not listed. Calls of active or inactive are those of the source. Unless noted, calls come from the whole dose curve; as a rule, active = well fitted curve in the direction sought with a large enough effect in the repeat runs; inconclusive = weak or mixed curves; inactive = no such curve, though single readings can be large; an effect the other way counts as inactive or inconclusive.
Experiments:
[1] = qHTS assay to identify small molecule agonists of the peroxisome proliferator-activated receptor delta (PPARd) signaling pathway - cell viability counter screen (AID 743211); note: nearly all actives have a fitted effect of over 55% in size
Summary of the method: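 Following 5 h plating at 37 C and 5% CO2, PPARd UAS-bla HEK293H cells took up test compounds for 17 h. Viability was quantified by luminescence 30 min after CellTiter-Glo addition at room temperature.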

[2] = target: Peroxisome proliferator-activated receptor delta (Homo sapiens) (UniProt Q03181); assay: qHTS assay to identify small molecule agonists of the peroxisome proliferator-activated receptor delta (PPARd) signaling pathway (AID 743212; calls by dose curve)
Summary of the method: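 A PPARd-bla HEK293H line with beta-lactamase under an Upstream Activator Sequence is treated with compounds at 37 C. Substrate loading for 2 h at room temperature precedes the fluorescence measurement.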

[3] = qHTS assay to identify small molecule antagonists of the peroxisome proliferator-activated receptor delta (PPARd) signaling pathway - cell viability counter screen (AID 743213); note: nearly all actives have a fitted effect of over 50% in size
Summary of the method: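 Cytotoxicity counter screen: CellTiter-Glo luminescence read 30 min after addition, in the same wells as the reporter assay. There, PPARd UAS-bla HEK293H cells (3000/well) were treated 17 h at 37 C with compound and 300 nM L165041.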

[4] = target: Peroxisome proliferator-activated receptor delta (Homo sapiens) (UniProt Q03181); assay: qHTS assay to identify small molecule antagonists of the peroxisome proliferator-activated receptor delta (PPARd) signaling pathway (AID 743215; active = well fitted inhibition curve with a large enough effect in the signal ratio in the repeat runs, not every such curve was filed as active; the % refers to the signal ratio;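 note: cells stimulated with agonist L165041 at 300 nM final during compound exposure; series mostly up to about 62 µM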)
Summary of the method: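 Antagonist-mode beta-lactamase reporter screen: HEK293H cells with UAS-bla under PPARd control, stimulated by 300 nM L165041 (final) alongside test compound for 17 h at 37 C, then FRET fluorescence after 2 h substrate incubation.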

[5] = target: Bile acid receptor (Homo sapiens) (UniProt Q96RI1); assay: qHTS assay to identify small molecule antagonists of the farnesoid-X-receptor (FXR) signaling pathway (AID 743217; active = well fitted inhibition curve with a large enough effect in the signal ratio in the repeat runs, not every such curve was filed as active; the % refers to the signal ratio)
Summary of the method: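 Beta-lactamase reporter under UAS control in HEK 293T cells; compound exposure 16 h at 37 °C in the presence of chenodeoxycholic acid (50 uM final); signal from B/G FRET substrate after 2 h at room temperature.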

[6] = qHTS assay to identify small molecule agonists of the farnesoid-X-receptor (FXR) signaling pathway - cell viability counter screen (AID 743218); note: nearly all actives have a fitted effect of over 45% in size
Summary of the method: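 In GeneBLAzer FXR-UAS-bla HEK 293T cells, compounds act for 16 h at 37 C. Cell viability is then scored in the reporter wells by CellTiter-Glo, 30 min at RT, luminescence.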

[7] = target: Bile acid receptor (Homo sapiens) (UniProt Q96RI1); assay: qHTS assay to identify small molecule agonists of the farnesoid-X-receptor (FXR) signaling pathway (AID 743220; active = well fitted activation curve with a large enough effect in the signal ratio in the repeat runs, not every such curve was filed as active; the % refers to the signal ratio)
Summary of the method: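 Beta-lactamase reporter under UAS control in GeneBLAzer FXR HEK 293T cells (5000/well) measured with LiveBLAzer FRET substrate after 2 h at room temperature. Compound exposure lasted 16 h at 37C.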

[8] = qHTS assay to identify small molecule antagonists of the farnesoid-X-receptor (FXR) signaling pathway - cell viability counter screen (AID 743221; active = well fitted cell-killing curve with a large enough effect in the repeat runs, not every such curve was filed as active; note: nearly all actives have a fitted effect of over 50% in size)
Summary of the method: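 Compound effects on cell number were measured as CellTiter-Glo luminescence in HEK 293T cells expressing FXR-UAS-bla, after 16 h at 37 C with 50 uM CDCA (final).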

[9] = target: Vitamin D3 receptor (Homo sapiens) (UniProt P11473); assay: qHTS assay to identify small molecule antagonists of the vitamin D receptor (VDR) signaling pathway (AID 743223; active = well fitted inhibition curve with a large enough effect in the signal ratio in the repeat runs, not every such curve was filed as active; the % refers to the signal ratio)
Summary of the method: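 Beta-lactamase activity in VDR-bla cells is measured by FRET substrate fluorescence (2 h, room temperature) after cells spend 16 h at 37C with test compound and 3 nM final 1alpha,25-dihydroxyvitamin D3.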

[10] = qHTS assay to identify small molecule agonists of the vitamin D receptor (VDR) signaling pathway - cell viability counter screen (AID 743224); note: series mostly up to about 63 µM; nearly all actives have a fitted effect of over 50% in size
Summary of the method: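 VDR-bla cell line, quantitative HTS format; 16 h compound incubation (37C, 5% CO2); ATP-based CellTiter-Glo luminescence measured in the reporter assay wells.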

[11] = qHTS assay to identify small molecule antagonists of the vitamin D receptor (VDR) signaling pathway - cell viability counter screen (AID 743225); note: nearly all actives have a fitted effect of over 50% in size
Summary of the method: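 In this counter screen, VDR-bla HEK 293T cells receive test compound plus 3 nM final calcitriol for 16 h at 37C. Room-temperature steps of 2 h with the beta-lactamase substrate, then 30 min with CellTiter-Glo, precede the luminescence read.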

[12] = qHTS assay to identify small molecule agonists of the NFkB signaling pathway (AID 1159509; active = well fitted curve in the direction sought with a large enough effect in the signal ratio in the repeat runs, not every such curve was filed as active; the % refers to the signal ratio; note: series mostly up to about 61 µM)
Summary of the method: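 NFkB-bla ME-180 cells carry a beta-lactamase reporter under an NF-kB response element. They were plated overnight, then exposed to compounds for 5 h at 37 C. Read-out is LiveBLAzer FRET after 1.5 hr at room temperature (405 nm excitation; 460/530 nm emission).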

[13] = qHTS assay to identify small molecule agonists of the NFkB signaling pathway - cell viability counter screen (AID 1159515; calls by dose curve; note: series mostly up to about 61 µM; nearly all actives have a fitted effect of over 55% in size)
Summary of the method: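 Viability in NFkB-bla ME-180 cells was measured by CellTiter-Glo luminescence, 30 min room temperature, in wells already treated 5 hr with compounds and read for reporter FRET.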

[14] = qHTS assay to identify small molecule agonists of the endoplasmic reticulum stress response signaling pathway - cell viability counter screen (AID 1159517; calls by dose curve)
Summary of the method: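 CellTiter-Glo was added to wells already read for beta-lactamase FRET, and luminescence was recorded 30 min later. Cells: ESRE-bla HeLa, 1,500 per well, compound exposure 5 hr at 37 C.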

[15] = qHTS assay to identify small molecule antagonists of the retinoid-related orphan receptor gamma (ROR-gamma) signaling pathway - cell viability counter screen (AID 1159520); note: nearly all actives have a fitted effect of over 50% in size
Summary of the method: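 Tet-on ROR gamma CHO cells (1,000/well) were plated 4 hr, given compounds in DMSO for 2 hr at 37 C, then induced with 1 uM final doxycycline for 16 hr. Viability was read as ATP by CellTiter-Glo luminescence after 30 min.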

[16] = qHTS assay to identify small molecule agonists of the AP-1 signaling pathway - cell viability counter screen (AID 1159525; calls by dose curve; note: nearly all actives have a fitted effect of over 55% in size)
Summary of the method: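 ME-180 AP-1-bla, 2500 cells/well, Opti-MEM + 0.5% dialyzed FBS; overnight 37 °C; cpd 15-pt titration, 5 h 37 °C; CellTiter-Glo 30 min RT; luminescence read; normalised to TOAB and DMSO controls.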

[17] = qHTS assay to identify small molecule agonists of the AP-1 signaling pathway (AID 1159526; calls by dose curve)
[18] = target: Vitamin D3 receptor (Homo sapiens) (UniProt P11473); assay: qHTS assay to identify small molecule agonists of the vitamin D receptor (VDR) signaling pathway (AID 743222; calls by dose curve)
Summary of the method: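 Agonist activity measured in VDR-bla reporter cells. Exposure 16 h, 37C, 5% CO2; detection by B/G FRET substrate, 2 h RT.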

[19] = target: Nuclear receptor ROR-gamma (Homo sapiens) (UniProt P51449); assay: qHTS assay to identify small molecule antagonists of the retinoid-related orphan receptor gamma (ROR-gamma) signaling pathway (AID 1159521)
Summary of the method: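 Screening format: cell-based luciferase reporter in CHO cells with doxycycline-inducible RORγ. Compound pre-exposure lasts 2 h, doxycycline is 1 uM final, induction runs 16 h at 37 C, and ONE-Glo luminescence is read.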

Measured: Potency

Chain of Peroxisome proliferator-activated receptor delta (Homo sapiens) (Q03181 whole entry, looked up): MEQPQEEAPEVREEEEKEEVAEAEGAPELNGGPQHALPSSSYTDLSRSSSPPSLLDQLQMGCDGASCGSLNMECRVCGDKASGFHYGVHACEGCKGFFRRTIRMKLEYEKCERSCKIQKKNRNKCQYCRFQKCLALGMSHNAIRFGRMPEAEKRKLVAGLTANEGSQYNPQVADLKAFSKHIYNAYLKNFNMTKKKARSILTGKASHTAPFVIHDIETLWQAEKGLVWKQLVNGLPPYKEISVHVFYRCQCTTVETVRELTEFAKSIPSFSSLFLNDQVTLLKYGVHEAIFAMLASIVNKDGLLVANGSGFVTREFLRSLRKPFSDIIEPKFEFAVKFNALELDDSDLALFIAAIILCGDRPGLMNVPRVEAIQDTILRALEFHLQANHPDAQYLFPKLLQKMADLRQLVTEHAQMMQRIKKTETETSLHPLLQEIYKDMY
Chain of Vitamin D3 receptor (Homo sapiens) (P11473 whole entry, looked up): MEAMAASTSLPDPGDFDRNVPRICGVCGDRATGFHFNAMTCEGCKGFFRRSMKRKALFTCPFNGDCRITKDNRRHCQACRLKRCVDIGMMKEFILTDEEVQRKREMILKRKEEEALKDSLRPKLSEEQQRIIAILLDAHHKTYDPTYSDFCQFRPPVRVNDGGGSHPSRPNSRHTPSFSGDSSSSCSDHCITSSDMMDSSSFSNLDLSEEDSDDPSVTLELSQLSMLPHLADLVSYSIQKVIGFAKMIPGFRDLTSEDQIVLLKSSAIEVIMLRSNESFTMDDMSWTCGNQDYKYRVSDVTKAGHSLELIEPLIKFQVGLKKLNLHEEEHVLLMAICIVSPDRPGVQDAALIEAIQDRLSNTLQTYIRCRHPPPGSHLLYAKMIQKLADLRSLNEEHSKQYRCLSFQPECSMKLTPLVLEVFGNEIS
Chain of Bile acid receptor (Homo sapiens) (Q96RI1 whole entry, looked up): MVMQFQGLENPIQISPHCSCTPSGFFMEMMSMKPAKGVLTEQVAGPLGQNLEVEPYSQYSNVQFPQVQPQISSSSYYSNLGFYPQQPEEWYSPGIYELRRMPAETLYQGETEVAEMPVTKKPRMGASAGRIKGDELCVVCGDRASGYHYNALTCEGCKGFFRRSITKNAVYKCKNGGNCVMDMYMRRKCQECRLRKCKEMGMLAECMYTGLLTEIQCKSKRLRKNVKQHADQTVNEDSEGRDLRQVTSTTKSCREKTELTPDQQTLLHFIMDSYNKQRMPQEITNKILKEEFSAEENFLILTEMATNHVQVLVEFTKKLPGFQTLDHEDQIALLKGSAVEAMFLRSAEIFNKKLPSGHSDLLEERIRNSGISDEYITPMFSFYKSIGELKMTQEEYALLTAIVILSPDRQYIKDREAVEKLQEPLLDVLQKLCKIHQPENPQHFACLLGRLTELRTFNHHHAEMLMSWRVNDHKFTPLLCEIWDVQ

Cc1cccc(N(C)C(=S)Oc2ccc3c(c2)CCC3)c1
not listed: [18] | [19]
inactive: all other assays above

O=[N+]([O-])c1ccc(Nc2ccc(Nc3ccccc3)c(S(=O)(=O)O)c2)c([N+](=O)[O-])c1
not listed: [3] | [4] | [5] | [7] | [9] | [16] | [17]
inactive: all other assays above

O=C1NCCN1CCO
not listed: [2] | [3] | [4] | [5] | [7] | [19]
inactive: all other assays above

CN1C(C(=O)Nc2ccccn2)=C(O)c2sccc2S1(=O)=O
not listed: [5] | [7] | [9] | [10] | [11] | [16] | [17] | [18]
inactive: all other assays above

CCCCN1CCCC1C(=O)Nc1c(C)cc(C)cc1C (stereo not drawn)
inactive: [1] | [6] | [8] | [9] | [11] | [12] | [13] | [14] | [15] | [16]

Reference: PubChem BioAssay (Tox21)
